Our source for the IC50 values is PubChem BioAssay AID602397 (The Scripps Research Institute Molecular Screening Center, 2012).

The nature of this experiment: GFP fluorescence inhibitors and quenchers, late-stage follow-up, artefact control for Rin1-Abl interaction inhibitor project, biochemical, dose response (AID 602397). The conditions noted are these: GFP fluorescence quenching counterscreen. (In general: Counterscreens check selectivity or assay interference.)

The list shows a part of the results. Values without a mark were called inactive. The rule behind the calls is not given here.

In the case of `CN(Cc1c(F)cccc1Cl)C(=O)CNC(=O)c1ccc2c(c1)OCO2`, the IC50 is greater than 67.5 µM.

As usually defined, the IC50 is the point on the concentration scale where inhibition reaches its midpoint.
